According to PubChem BioAssay AID547 (Emory University Molecular Libraries Screening Center, 2006):
Where “and” joins values, the source holds several entries; their conditions need not be identical. Equal values may be shown once. The whole screen tested about 1,300 compounds, of which about 10 (0.8%) were called active. The rule behind the calls is not given here. For the sample, actives were picked, then their nearest neighbours and some compounds at random.

The compounds below were run against Chaperone protein DnaK (Escherichia coli (strain K12)) (UniProt P0A6Y8) (assay: blockers of bacterial DnaK function – luminescence, E. coli K12, primary screen (AID 547;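 note: tested at 10 µM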)). Settings: DnaK chaperone assay, luminescence read-out; hits give low values.

luminescence, active:
[N-]=[N+]=Nc1ccc(C(=O)CSC[C@H](NC(=O)CC[C@H](N)C(=O)O)C(=O)NCC(=O)O)cc1 1.6e+06 cps
Nc1c(S(=O)(=O)O)cc(Nc2ccc(Nc3nc(Cl)nc(Nc4ccc(S(=O)(=O)O)cc4)n3)c(S(=O)(=O)O)c2)c2c1C(=O)c1ccccc1C2=O 1.6e+06 cps
CCCCCCCCCCCCCCCC(=O)NCC(COP(=O)([O-])OCC[N+](C)(C)C)OCC (stereo unspecified) 1.9e+06 cps

luminescence, inactive:
NC(CO)C(=O)NNCc1ccc(O)c(O)c1O (stereo unspecified) 2.2e+06 cps
CC(C)Cn1c(=O)n(C)c(=O)c2[nH]cnc21 2.1e+06 cps
CC(C)NC[C@@H](O)c1ccc(O)c(O)c1 2.5e+06 cps
CC1(C)CCC=[N+]1[O-] 2.6e+06 cps
NC(=NCc1ccccc1)NC(=O)c1nc(Cl)c(N)nc1N 2.1e+06 cps
COc1ccc(NC(=O)/C=C/c2ccc(Cl)cc2)cc1 2.8e+06 cps
Nc1nc(SCc2ccc([N+](=O)[O-])cc2)c2ncn([C@@H]3O[C@H](CO)[C@H](O)C3O)c2n1 (stereo partly specified) 2.7e+06 cps
CCSC(N)=Nc1ccc(C(F)(F)F)cc1 2.3e+06 cps
C[C@H](Cc1ccc(O)c(O)c1)[C@@H](C)Cc1ccc(O)c(O)c1 2e+06 cps
C#CC(N)CCC(=O)O (stereo unspecified) 2.7e+06 cps
Cc1cc(C)c(NC(=O)C[C@H](CC(=O)O)c2cccc3ccccc23)c(C(=O)N2CCC3(CCCC3)CC2)c1 2.4e+06 cps
O=C(O)c1ccccc1Nc1ccccc1 2.2e+06 cps
O=S(=O)(NCCNC/C=C/c1ccc(Br)cc1)c1cccc2cnccc12 2.4e+06 cps
O=Nc1c(-c2c(O)[nH]c3ccccc23)[nH]c2ccccc12 2.9e+06 cps
Fc1ccc([C@@H]2CCNC[C@H]2COc2ccc3c(c2)OCO3)cc1 2.9e+06 cps
N[C@@H](Cc1cnc[nH]1)C(=O)O 2.9e+06 cps
O=c1cc(-c2ccccc2)[nH]c2nc(Cl)ccc12 2.7e+06 cps
CCC1(O)CC2CN(CCc3c([nH]c4ccccc34)[C@@](C(=O)OC)(c3cc4c(cc3OC)N(C)C3[C@]45CCN4CC=C[C@@](CC)([C@@H](OC(C)=O)[C@]3(O)C(=O)OC)[C@H]45)C2)C1 (stereo partly specified) 2.4e+06 cps
CCNC(=O)[C@H]1O[C@@H](n2cnc3c(N)nc(NCCc4ccc(CCC(=O)O)cc4)nc32)C(O)[C@H]1O (stereo partly specified) 2.4e+06 cps
O=C(CCc1ccc(O)cc1)c1c(O)cc(O)cc1O 2.4e+06 cps
CC(N)=NCCC[C@H](N)C(=O)O 2.6e+06 cps
CC1CNCCN1S(=O)(=O)c1cccc2cnccc12 (stereo unspecified) 3.1e+06 cps and 2.6e+06 cps
C=CCc1ccccc1OCC(O)CNC(C)C (stereo unspecified) 2.8e+06 cps
COc1ccccc1N1CCN(CCCCNC(=O)c2ccc3ccccc3c2)CC1 2.7e+06 cps
Clc1ccc2c(c1)C(N1CCNCC1)=Nc1ccccc1O2 3.1e+06 cps
O=C(O)/C(=C/c1c(C(=O)O)[nH]c2cc(Cl)cc(Cl)c12)c1ccccc1 2.5e+06 cps
C[C@]12CC[C@@H]3c4ccc(O)cc4CC[C@H]3[C@@H]1CC[C@@H]2O 2.9e+06 cps
CCCCCCCCCCCCCCCCCC(=O)OC(CC(=O)O)C[N+](C)(C)C (stereo unspecified) 2.5e+06 cps
CN1Cc2c(N)cccc2C(c2ccccc2)C1 (stereo unspecified) 2.2e+06 cps
O=c1n(CCCN2CCN(c3cccc(Cl)c3)CC2)nc2ccccn12 2.5e+06 cps
NC12CC3CC(CC(C3)C1)C2 2.3e+06 cps
CCOC(=O)Nc1ccc(NCc2ccc(F)cc2)nc1N 2.9e+06 cps
CC[N+](C)(C)Cc1ccccc1Br 2.5e+06 cps
CC(C)OC(=O)C(C)(C)Oc1ccc(C(=O)c2ccc(Cl)cc2)cc1 2.9e+06 cps
N.N.O=C(O)C1(C(=O)O)CCC1.[Pt+2] 2.5e+06 cps
O=C(c1ccccc1)c1ccc2n1CCC2C(=O)O (stereo unspecified) 2.9e+06 cps
CN=c1nc(-c2ccccc2)n(-c2ccccc2)s1 2.4e+06 cps
CN(C)C/C=C(/c1ccc(Br)cc1)c1cccnc1 1.8e+06 cps
CN=C(N)NCCC[C@H](N)C(=O)O 2.2e+06 cps
NC(=O)CC[C@H](N)C(=O)O 2.9e+06 cps
Cc1ccc(N(CC2=NCCN2)c2cccc(O)c2)cc1 2.5e+06 cps
O=C1NC(O)=NC1(c1ccccc1)c1ccccc1 2.6e+06 cps
NC(C(=O)N[C@@H]1C(=O)N2C(C(=O)O)=C(Cl)CS[C@H]12)c1ccccc1 (stereo partly specified) 2.8e+06 cps
NCC(O)c1ccc(O)c(O)c1 (stereo unspecified) 2.7e+06 cps
Oc1cc(O)c2c(c1)O[C@H](c1ccc(O)c(O)c1)[C@@H](O)C2 2.8e+06 cps
NCCc1cnc[nH]1 3.3e+06 cps
O=C1N=C(O)CN1/N=C/c1ccc(-c2ccc([N+](=O)[O-])cc2)o1 3e+06 cps
COc1cc(C(O)CO)ccc1O (stereo unspecified) 2.8e+06 cps
CCCn1c(=O)c2[nH]c(-c3ccc(OCC(=O)Nc4ccc(C#N)cc4)cc3)nc2n(CCC)c1=O 2.3e+06 cps
CCCCS(=N)(=O)CCC(N)C(=O)O (stereo unspecified) 1.9e+06 cps
CN(C)CCC(c1ccc(Cl)cc1)c1ccccn1 (stereo unspecified) 2.6e+06 cps
Nn1nnc2ccccc21 2.9e+06 cps
COc1ccccc1N1CCN(CCN2C(=O)CC3(CCCC3)CC2=O)CC1 3.1e+06 cps
CC(CCc1ccccc1)NCC(O)c1ccc(O)c(C(N)=O)c1 (stereo unspecified) 2.8e+06 cps
CCn1c(=O)[nH]c2cc(Cl)c(Cl)cc21 3.1e+06 cps
CCCCCCCCCCCCCCCC(=O)NCCO 2.9e+06 cps
CN1C2CCC1CC(OC(=O)c1c[nH]c3ccccc13)C2 (stereo unspecified) 2.3e+06 cps
NCCCCCCCCCCN 2.6e+06 cps
CCCCN1CCC(COC(=O)c2cc(Cl)c(N)c3c2OCCO3)CC1 2.2e+06 cps
CCCC1O[C@@H]2C[C@H]3[C@@H]4CCC5=CC(=O)C=C[C@]5(C)[C@H]4[C@@H](O)C[C@]3(C)[C@]2(C(=O)CO)O1 (stereo partly specified) 2.4e+06 cps
CN=C(NC#N)Nc1ccc(C2=NNC(=O)CC2C)cc1 (stereo unspecified) 2.6e+06 cps
C[C@]12CCC(=O)C=C1CC[C@@H]1[C@@H]2C(=O)C[C@@]2(C)[C@H]1CC[C@]2(O)C(=O)CO 2.3e+06 cps
CCCCCCCCCCCCCCCCCCOC[C@H](COP(=O)([O-])OCC[N+](C)(C)C)OC 2.6e+06 cps
CCOC(=O)C1=C[C@]2(CC)CCCN3CCc4c(n1c1ccccc41)[C@@H]32 2.3e+06 cps
CC1(NCC(O)COc2cccc3[nH]ccc23)CCC(C(C)(C)NC(=O)CBr)CC1 (stereo unspecified) 2.2e+06 cps
Cn1cnc2c(NC3CCCC3)ncnc21 2.5e+06 cps
COC(=O)C(N)Cc1ccc(Cl)cc1 (stereo unspecified) 2.2e+06 cps
CCCCCCCCCCC/C=C\C(C)(C)/C=C\CCCC(=O)O 2.3e+06 cps
O=C(OCCN1CCCCC1)c1c[nH]c2ccccc12 2.9e+06 cps
CNC[C@H](O)c1cccc(O)c1 2.3e+06 cps
NCCCCCC(=O)O 2.3e+06 cps
Nc1ccc(N2C(=O)c3ccccc3C2=O)c(Cl)c1 2.7e+06 cps
N#CC(Cc1ccc(O)c(O)c1)C(=O)N1CCc2ccccc21 (stereo unspecified) 2.2e+06 cps
CCCCC1C(=O)N(c2ccccc2)N(c2ccccc2)C1=O 2.6e+06 cps
CN1CCc2cc(NC(=O)Nc3cccnc3)ccc21 2.6e+06 cps
C#C[C@]1(O)CC[C@H]2[C@@H]3CCC4=Cc5oncc5CC4(C)[C@H]3CCC21C (stereo partly specified) 3e+06 cps
CC(N)C1CCC(C(=O)Nc2ccncc2)CC1 (stereo unspecified) 2.8e+06 cps
O=C(O)c1cc([N+](=O)[O-])ccc1NCCCc1ccccc1 2.6e+06 cps
NC(=O)c1ccccc1 2.5e+06 cps
O=C(O)CC1CCCc2ccccc2C1O (stereo unspecified) 2.7e+06 cps
O=c1cc(O)cc(/C=C/c2ccc(O)c(O)c2)o1 2.5e+06 cps
COc1[nH]c2ccc(F)cc2c1C(=O)OCC1CCN(CCNS(C)(=O)=O)CC1 3e+06 cps
CCCC(=O)NCCc1c2n(c3ccc(OC)cc13)CCCc1ccccc1-2 2.6e+06 cps
Nc1nc(Cl)nc2c1ncn2[C@@H]1O[C@H](CO)[C@H](O)C1O (stereo partly specified) 2.7e+06 cps
Nc1ccc(CCNc2ncnc3c2ncn3C2OC(CO)C(O)C2O)cc1 (stereo unspecified) 2.9e+06 cps
Cc1ccc(C(=O)O[C@H](C(=O)O)[C@H](OC(=O)c2ccc(C)cc2)C(=O)O)cc1 (tested in a mixture with another compound) 2.5e+06 cps
Cc1nc2n(c(=O)c1CCN1CCC(c3noc4cc(F)ccc34)CC1)CCCC2 2.6e+06 cps
Cc1ccccc1N1CCN(S(=O)(=O)C[C@]23CCC(CC2NC(=O)[C@@H](N)CCS(C)(=O)=O)C3(C)C)CC1 (stereo partly specified) 2.6e+06 cps
